Reference: PubChem BioAssay (Tox21)
Records with an inconclusive call do not appear. Calls of active or inactive are those of the source. The call rests on the fitted dose curve; in most records, active means well fitted curve in the direction sought with a large enough effect in the repeat runs; inconclusive means weak or mixed curves; inactive means no such curve, though single readings can be large; an effect the other way counts as inactive or inconclusive.

Key:
[1] = Caspase-3/7 induction in HepG2 cells by small molecules, qHTS assay (AID 1346978); further: nearly all actives have a fitted effect of over 15% in size
Outline: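 Wild-type HepG2 cells, 2,000/well, settled 5 hr at 37 C and 5% CO2, then compound-treated for 17 hr; caspase-3/7 activity read by luminescent Caspase-Glo 3/7 after 30 min at room temperature.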

[2] = Caspase-3/7 induction in CHO-K1 cells by small molecules, qHTS assay (AID 1346980); further: nearly all actives have a fitted effect of over 15% in size
Outline: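 Wild-type CHO-K1 cells exposed to compounds for 17hr at 37 C, 5% CO2. Caspase-3/7 activity then measured by Caspase-Glo 3/7 luminescence after 30min at room temperature.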

[3] = Caspase-3/7 induction in HepG2 cells by small molecules, qHTS cell viability counter screen (AID 1346981); further: series mostly up to about 92 µM; nearly all actives have a fitted effect of over 30% in size
Outline: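 Fluorescence read-out of live-cell protease activity (CellTiter-Fluor) after 1 hr with reagent. This was measured in the same wells as the caspase-3/7 luminescence, on HepG2 cells exposed to DMSO-dissolved compounds for 16 hr at 37 C.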

[4] = molecular target: Nuclear receptor subfamily 1 group I member 2 (Homo sapiens) (UniProt O75469); experiment: Human pregnane X receptor (PXR) small molecule agonists, qHTS assay (AID 1346982); further: nearly all actives have a fitted effect of over 35% in size; further: potency means the concentration at half of the fitted maximal effect
Chain of Nuclear receptor subfamily 1 group I member 2 (Homo sapiens) (O75469 whole entry, looked up): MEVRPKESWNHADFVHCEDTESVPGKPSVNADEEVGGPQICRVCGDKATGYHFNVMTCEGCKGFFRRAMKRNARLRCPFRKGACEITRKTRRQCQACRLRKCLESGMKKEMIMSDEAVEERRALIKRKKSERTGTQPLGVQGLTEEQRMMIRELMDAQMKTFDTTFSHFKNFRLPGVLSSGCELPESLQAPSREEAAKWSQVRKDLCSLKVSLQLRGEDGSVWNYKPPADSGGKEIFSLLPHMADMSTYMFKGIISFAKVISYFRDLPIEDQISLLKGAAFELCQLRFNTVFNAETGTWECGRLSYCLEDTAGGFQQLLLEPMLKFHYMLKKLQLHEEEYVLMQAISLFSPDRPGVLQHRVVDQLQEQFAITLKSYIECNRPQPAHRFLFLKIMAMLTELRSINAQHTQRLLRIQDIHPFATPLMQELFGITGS
Outline: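 HepG2 PXR-Luc reporter line, 5% charcoal-stripped FBS; 5 hr pre-incubation, compound (DMSO) 24 hr at 37 C/5% CO2; ONE-Glo 30 min RT; luminescence read-out.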

[5] = molecular target: Cytochrome P450 2D6 (Homo sapiens) (UniProt P10635); experiment: Cytochrome P450 Family 2 Subfamily D Member 6 (CYP2D6) small molecule antagonists: luciferase reporter qHTS assay (AID 1671196); further: nearly all actives have a fitted effect of over 50% in size; further: potency means the concentration at half of the fitted maximal effect
Chain of Cytochrome P450 2D6 (Homo sapiens) (P10635 whole entry, looked up): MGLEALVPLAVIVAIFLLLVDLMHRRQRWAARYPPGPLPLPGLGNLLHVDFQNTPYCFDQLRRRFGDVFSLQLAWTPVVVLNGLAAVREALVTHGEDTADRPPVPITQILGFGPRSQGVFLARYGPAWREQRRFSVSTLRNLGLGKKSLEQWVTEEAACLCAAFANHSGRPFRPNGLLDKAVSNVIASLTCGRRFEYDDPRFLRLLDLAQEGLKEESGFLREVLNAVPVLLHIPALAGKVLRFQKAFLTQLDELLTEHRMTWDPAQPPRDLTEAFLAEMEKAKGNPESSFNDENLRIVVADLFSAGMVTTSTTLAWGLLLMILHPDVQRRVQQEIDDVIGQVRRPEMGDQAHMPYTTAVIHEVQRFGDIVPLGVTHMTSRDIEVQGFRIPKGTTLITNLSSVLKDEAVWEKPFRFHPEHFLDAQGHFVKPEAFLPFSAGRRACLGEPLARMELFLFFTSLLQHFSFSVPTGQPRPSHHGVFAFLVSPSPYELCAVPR
Outline: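 Luminogenic proluciferin substrate, CYP2D6 enzyme; 10 min RT preincubation with compound, NADPH regeneration system added, 1 h RT. Stop/detection reagent, 20 min RT, luminescence read (RLU). Signal proportional to CYP activity.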

[6] = molecular target: Cytochrome P450 2C19 (Homo sapiens) (UniProt P33261); experiment: Cytochrome P450 Family 2 Subfamily C Member 19 (CYP2C19) small molecule antagonists: luciferase reporter qHTS assay (AID 1671197); further: nearly all actives have a fitted effect of over 65% in size; further: potency means the concentration at half of the fitted maximal effect
Chain of Cytochrome P450 2C19 (Homo sapiens) (P33261 whole entry, looked up): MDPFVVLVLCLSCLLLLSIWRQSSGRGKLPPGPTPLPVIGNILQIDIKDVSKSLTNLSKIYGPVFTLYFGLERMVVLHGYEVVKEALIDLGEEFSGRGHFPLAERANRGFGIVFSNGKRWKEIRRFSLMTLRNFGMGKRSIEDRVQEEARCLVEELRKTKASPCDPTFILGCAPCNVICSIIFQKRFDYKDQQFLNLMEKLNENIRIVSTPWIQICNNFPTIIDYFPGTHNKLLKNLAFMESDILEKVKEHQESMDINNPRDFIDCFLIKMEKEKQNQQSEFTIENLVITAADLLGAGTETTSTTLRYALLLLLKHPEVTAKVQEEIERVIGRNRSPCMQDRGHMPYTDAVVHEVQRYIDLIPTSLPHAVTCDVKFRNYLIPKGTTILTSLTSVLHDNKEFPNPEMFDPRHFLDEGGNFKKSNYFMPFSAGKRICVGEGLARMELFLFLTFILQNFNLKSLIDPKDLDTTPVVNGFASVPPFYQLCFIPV
Outline: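 First, compounds are pinned into enzyme-substrate mix and held 10 min at room temperature. Second, NADPH regeneration solution is added and plates incubate 1 h at 37C. Third, detection reagent is added and luminescence read after 20 min.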

[7] = molecular target: Cytochrome P450 2C9 (Homo sapiens) (UniProt P11712); experiment: Cytochrome P450 Family 2 Subfamily C Member 9 (CYP2C9) small molecule antagonists: luciferase reporter qHTS assay (AID 1671198); further: nearly all actives have a fitted effect of over 50% in size; further: potency means the concentration at half of the fitted maximal effect
Chain of Cytochrome P450 2C9 (Homo sapiens) (P11712 whole entry, looked up): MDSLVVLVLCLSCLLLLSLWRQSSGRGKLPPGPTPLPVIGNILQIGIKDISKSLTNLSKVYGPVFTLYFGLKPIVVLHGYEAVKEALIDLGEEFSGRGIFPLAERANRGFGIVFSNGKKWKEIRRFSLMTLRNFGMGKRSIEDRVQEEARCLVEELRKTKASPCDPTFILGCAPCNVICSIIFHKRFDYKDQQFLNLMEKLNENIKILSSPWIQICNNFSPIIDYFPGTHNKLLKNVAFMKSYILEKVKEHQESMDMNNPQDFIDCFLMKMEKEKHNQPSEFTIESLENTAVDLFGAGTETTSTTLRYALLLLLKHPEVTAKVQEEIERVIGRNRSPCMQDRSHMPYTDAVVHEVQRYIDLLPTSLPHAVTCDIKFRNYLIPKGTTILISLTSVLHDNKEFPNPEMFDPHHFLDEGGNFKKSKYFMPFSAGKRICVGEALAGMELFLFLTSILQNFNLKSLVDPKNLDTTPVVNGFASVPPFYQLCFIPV
Outline: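 P450-Glo proluciferin substrate with CYP2C9 enzyme; 10 min RT preincubation, then NADPH regeneration 1 h at 37C; luciferin detection reagent 20 min RT, luminescence in relative luminescence units.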

[8] = molecular target: Voltage-gated inwardly rectifying potassium channel KCNH2 (Homo sapiens) (UniProt Q12809); experiment: Human Ether-a-go-go-Related Gene (hERG) channel small molecule antagonists: fluorescence cell-based qHTS assay (AID 1671200); further: nearly all actives have a fitted effect of over 50% in size; further: potency means the concentration at half of the fitted maximal effect
Chain of Voltage-gated inwardly rectifying potassium channel KCNH2 (Homo sapiens) (Q12809 whole entry, looked up): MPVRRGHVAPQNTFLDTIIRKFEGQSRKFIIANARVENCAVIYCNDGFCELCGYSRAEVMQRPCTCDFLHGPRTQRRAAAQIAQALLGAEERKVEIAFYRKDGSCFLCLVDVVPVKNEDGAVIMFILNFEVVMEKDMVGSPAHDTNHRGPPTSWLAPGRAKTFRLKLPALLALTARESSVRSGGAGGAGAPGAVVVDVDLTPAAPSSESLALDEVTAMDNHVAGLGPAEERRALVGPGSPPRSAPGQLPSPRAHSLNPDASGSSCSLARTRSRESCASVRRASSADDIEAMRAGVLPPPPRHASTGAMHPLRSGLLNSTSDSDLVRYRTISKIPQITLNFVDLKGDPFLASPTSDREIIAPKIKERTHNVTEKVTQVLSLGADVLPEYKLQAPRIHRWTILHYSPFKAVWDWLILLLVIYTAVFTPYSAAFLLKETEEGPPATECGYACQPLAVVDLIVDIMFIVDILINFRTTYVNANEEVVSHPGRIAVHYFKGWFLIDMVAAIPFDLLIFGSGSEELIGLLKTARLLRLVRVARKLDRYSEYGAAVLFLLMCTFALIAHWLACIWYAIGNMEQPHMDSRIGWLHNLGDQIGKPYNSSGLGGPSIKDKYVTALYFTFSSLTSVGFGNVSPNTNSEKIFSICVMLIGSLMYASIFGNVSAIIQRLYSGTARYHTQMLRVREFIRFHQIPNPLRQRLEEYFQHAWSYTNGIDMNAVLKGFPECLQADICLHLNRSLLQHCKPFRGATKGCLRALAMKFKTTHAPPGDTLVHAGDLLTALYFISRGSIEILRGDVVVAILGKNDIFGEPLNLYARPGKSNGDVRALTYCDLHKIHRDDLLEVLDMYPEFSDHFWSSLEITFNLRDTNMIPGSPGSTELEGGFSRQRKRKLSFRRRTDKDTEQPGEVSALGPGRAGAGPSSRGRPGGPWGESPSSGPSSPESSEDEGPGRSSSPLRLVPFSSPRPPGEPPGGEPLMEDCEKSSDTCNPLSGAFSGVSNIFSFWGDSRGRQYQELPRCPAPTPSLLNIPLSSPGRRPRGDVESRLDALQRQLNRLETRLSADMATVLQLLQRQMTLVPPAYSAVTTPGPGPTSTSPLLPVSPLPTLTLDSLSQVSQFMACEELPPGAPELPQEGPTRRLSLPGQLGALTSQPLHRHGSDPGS
Outline: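 In this thallium-flux screen, overnight-cultured U2OS cells bearing the channel are dye-loaded in darkness for an hour, rested 10 min at room temperature, and then monitored kinetically at 480/540 nm for two minutes post-stimulus.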

[9] = molecular target: Cytochrome P450 3A4 (Homo sapiens) (UniProt P08684); experiment: Cytochrome P450 Family 3 Subfamily A Member 4 (CYP3A4) small molecule antagonists: luciferase reporter qHTS assay (AID 1671201); further: nearly all actives have a fitted effect of over 50% in size; further: potency means the concentration at half of the fitted maximal effect
Chain of Cytochrome P450 3A4 (Homo sapiens) (P08684 whole entry, looked up): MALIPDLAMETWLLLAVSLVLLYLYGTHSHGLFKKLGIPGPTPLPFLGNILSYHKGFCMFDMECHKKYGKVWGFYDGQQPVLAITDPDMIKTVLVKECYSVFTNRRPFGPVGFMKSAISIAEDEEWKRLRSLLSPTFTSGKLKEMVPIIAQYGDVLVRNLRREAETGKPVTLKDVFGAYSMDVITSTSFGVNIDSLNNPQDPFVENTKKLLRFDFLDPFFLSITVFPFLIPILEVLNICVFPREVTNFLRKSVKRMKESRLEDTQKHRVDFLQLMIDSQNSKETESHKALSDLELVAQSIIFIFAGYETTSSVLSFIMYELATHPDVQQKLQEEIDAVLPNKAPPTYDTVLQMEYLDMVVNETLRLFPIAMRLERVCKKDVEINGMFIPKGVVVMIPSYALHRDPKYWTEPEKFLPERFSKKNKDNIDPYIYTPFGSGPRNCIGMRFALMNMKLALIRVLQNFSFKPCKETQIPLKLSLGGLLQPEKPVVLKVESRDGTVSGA
Outline: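 CYP3A4 activity was followed with a P450-Glo proluciferin substrate. Test compounds in DMSO were preincubated 10 min; NADPH regeneration then ran 1 h, and light output was read 20 min after detection reagent.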

[10] = molecular target: Cytochrome P450 1A2 (Homo sapiens) (UniProt P05177); experiment: Cytochrome P450 Family 1 Subfamily A Member 2 (CYP1A2) small molecule antagonists: luciferase reporter qHTS assay (AID 1671199); further: nearly all actives have a fitted effect of over 50% in size; further: potency means the concentration at half of the fitted maximal effect
Chain of Cytochrome P450 1A2 (Homo sapiens) (P05177 whole entry, looked up): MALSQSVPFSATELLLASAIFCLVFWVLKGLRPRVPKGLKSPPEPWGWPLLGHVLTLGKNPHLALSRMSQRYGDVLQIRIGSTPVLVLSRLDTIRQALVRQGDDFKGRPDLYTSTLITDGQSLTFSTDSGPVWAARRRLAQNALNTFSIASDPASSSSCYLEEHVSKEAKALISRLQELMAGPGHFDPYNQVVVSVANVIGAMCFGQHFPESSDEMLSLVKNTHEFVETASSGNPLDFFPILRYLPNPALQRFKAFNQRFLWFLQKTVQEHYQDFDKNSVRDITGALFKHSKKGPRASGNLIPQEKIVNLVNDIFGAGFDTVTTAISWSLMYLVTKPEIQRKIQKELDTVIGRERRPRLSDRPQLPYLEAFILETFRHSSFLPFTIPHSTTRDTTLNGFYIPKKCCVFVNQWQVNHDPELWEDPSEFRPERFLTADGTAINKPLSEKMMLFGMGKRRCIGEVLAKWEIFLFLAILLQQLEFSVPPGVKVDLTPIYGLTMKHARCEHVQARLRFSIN
Outline: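 Luminescence readout (relative luminescence units) after luciferin detection reagent, 20 min RT. Preceded by 1 h room-temperature CYP1A2 reaction with NADPH regeneration solution following 10 min compound preincubation with enzyme and proluciferin substrate. Furafylline positive control.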

[11] = molecular target: Nuclear receptor subfamily 1 group I member 2 (Homo sapiens) (UniProt O75469); experiment: CYP3A4 induction through human pregnane X receptor (PXR) by small molecules, qHTS assay (AID 1346984); further: nearly all actives have a fitted effect of over 40% in size
Outline: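 HepG2-derived DPX-2 line carrying PXR plus a CYP3A4-promoter luciferase reporter; cells plated 5 hr, compound-exposed 24 hr at 37C. CYP3A4 activity probed with 3uM (final) Luciferin-IPA for 3hr, then luciferase read after One-Glo.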

[12] = molecular target: Nuclear receptor subfamily 1 group I member 2 (Homo sapiens) (UniProt O75469); experiment: Human pregnane X receptor (PXR) activation by small molecules, qHTS assay (AID 1346985); further: nearly all actives have a fitted effect of over 40% in size
Outline: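 DPX-2 cells (HepG2 co-transfected with a PXR response element and a CYP3A4-promoter luciferase construct) were seeded at 2,000 per well, rested 5 hr at 37C, then exposed to DMSO-dissolved compounds for 24 hr. Activation was read as luciferase luminescence.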

Measured: Potency

C/C=C(\C)C(=O)OCCC(C)CCC=C(C)C (centres undefined)
active: [6] 20 µM | [7] 39.9 µM | [9] 20 µM
not listed: [10] | [11] | [12]
inactive: all other assays above

CC1(C)C(=O)N(Br)C(=O)N1Cl
active: [6] 71 µM | [7] 63.3 µM
inactive: [1] | [2] | [3] | [4] | [8]

CCOC(=N)CC(=O)OCC
active: [10] 39.9 µM
not listed: [5] | [11] | [12]
inactive: all other assays above

O=C(CCC1CCN(Cc2ccccc2)CC1)c1ccc2c(c1)NCCCC2
active: [5] 8.71 µM | [8] 4.77 µM
not listed: [4] | [11] | [12]
inactive: all other assays above

CSc1ccc(Oc2ccc(S(N)(=O)=O)cc2CN(C)C)cc1C
active: [4] 19.3 µM | [6] 35.6 µM | [10] 63.3 µM | [8] 6.92 µM
inactive: [1] | [2] | [3]

C/C=C/C=C/CCCCCCCO
active: [4] 61.1 µM | [6] 25.2 µM | [7] 7.1 µM | [9] 15.9 µM
inactive: [1] | [2] | [3]

NC(=O)Nc1ccc(Cl)cc1
inactive: [1] | [2] | [3] | [4] | [8] | [9]
active: [6] 79.3 µM | [10] 31.6 µM

Cc1cnc(C)c(C)n1
inactive: [1] | [2] | [3] | [4] | [6] | [7] | [8]

O=C(c1ccc(O)cc1)c1ccc(Cl)cc1
active: [4] 24.9 µM | [5] 64.7 µM | [6] 18.2 µM | [7] 25.7 µM | [10] 18.2 µM
inactive: [1] | [2] | [3] | [8]

CCCCC(CC)COC(=O)COc1ccc(Cl)cc1C (centres undefined)
active: [6] 8.94 µM | [10] 12.6 µM
inactive: [1] | [2] | [3] | [4] | [5] | [8]

CCCCCCCCCCCC[N+](C)(C)CC(=O)[O-]
active: [10] 35.6 µM
not listed: [5] | [6] | [11] | [12]
inactive: all other assays above

CC(C)(CCl)c1ccccc1
not listed: [9] | [11] | [12]
inactive: all other assays above

COC(=O)c1cc(Cl)ccc1NS(=O)(=O)C(F)(F)F
active: [10] 0.55 µM
not listed: [5] | [11] | [12]
inactive: all other assays above

CCCCCCCCCCOS(=O)(=O)O
active: [7] 44.6 µM
not listed: [4] | [5] | [11] | [12]
inactive: all other assays above

CCn1nc(C)c2c1C(=O)NCC(c1ccc(O)cc1)=N2
active: [7] 44.8 µM | [10] 63.3 µM | [9] 31.7 µM
inactive: [1] | [2] | [3] | [6] | [8]

CCOC(=O)CC(=O)C(=O)OCC
inactive: [1] | [2] | [3] | [5]
active: [6] 35.6 µM | [7] 39.9 µM | [10] 31.7 µM | [8] 49 µM | [9] 71 µM

CC(=O)Oc1ccc(C(=C2CCCCC2)c2ccc(OC(C)=O)cc2)cc1
active: [5] 15.5 µM | [6] 9.77 µM | [7] 9.77 µM
not listed: [4]
inactive: all other assays above

O=C(O)c1c(O)c(-c2ccccc2)nc2ccccc12
active: [7] 30.9 µM | [10] 17.4 µM
not listed: [6] | [11] | [12]
inactive: all other assays above

O=S1OCCO1
not listed: [10] | [11] | [12]
inactive: all other assays above

Cc1ccc(/C=N/n2c(-c3ccccc3)csc2=S)cc1
active: [4] 23.7 µM | [6] 8.71 µM | [7] 6.92 µM | [10] 7.76 µM
inactive: [1] | [2] | [3] | [5] | [8]

CNC(=S)NC
active: [10] 31.7 µM
not listed: [5] | [11] | [12]
inactive: all other assays above

C=CCNc1nc(NCC=C)nc(N2CCN(C(c3ccc(F)cc3)c3ccc(F)cc3)CC2)n1
active: [4] 13.3 µM
inactive: [1] | [2] | [3] | [6] | [10]
